PD-1 reverse act: activators reversing PD-1 mediated T-cell inhibition, primary screen, luminescence, primary human CD4 T cells, PD-L1 beads; CellTiter-Glo 96 h; activation, % (concentration not given with the values); 29,000 tested, under 10 active; AID 2316, 2010; call rule not given here;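 further: 0% = median vehicle wells and 100% = positive control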
MITF inh: inhibitors of MITF, primary screen, MITF inhibitor project, cell-based, luminescence | TRPM1 promoter luciferase, 24 h | inhibition, % (concentration not given with the values) | 37,000 tested, 0.28% active; in the data active means inhibition above about 85%;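 further: human melanocyte line stably carrying TRPM1 promoter luciferase reporter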
NOMO-1 viab: NOMO-1 AML cell viability reduction, primary screen, STK33 inhibitor project, CellTiter-Glo luminescence; NOMO-1 AML viability, 72 h; inhibition, % (concentration not given with the values); 37,000 tested, 7.5% active; in the data active means inhibition above about 80%
Shh pathway inh: Hedgehog pathway signaling inhibitors, primary screen, luminescence, Shh-LIGHT2 cells, Gli-luciferase; Shh-LIGHT2 Gli-luciferase reporter, 30 h; inhibition, % (test concentration not listed); 22,000 tested, 2.1% active;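 active means mean inhibition across valid replicates above about 65%, limit read from the data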;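 further: pathway switched on by Shh-conditioned medium diluted 1 in 25 in low serum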
Starred values were filed as active, the others as inactive; ? = inconclusive; . = no result shown; ! = not active in a repeat. Most compounds without a hit are left out; they make up all but 8.1% or so of the library.

SMILES	PD-1 reverse act	MITF inh	NOMO-1 viab	Shh pathway inh
O=P1(N2CCN(c3ccc(Cl)cc3)CC2)COc2ccccc2OC1	-0.2	26.1	13.4	13.8
NNC(=O)Cn1c2ccccc2c2ccccc21	-3.0	3.4	100.2*	.
Cc1cc(C)c(C#N)c(SCc2cc(=O)[nH][nH]2)n1	-2.8	-5.5	26.8	-12.7
Cc1ccc(S(=O)(=O)c2c(C)nn(C(C)(C)C)c2OC(=O)c2ccccc2C(F)(F)F)cc1	-2.8	7.2	61.3	.
COc1ccc(NC(=O)Nc2ccc3c(c2)CC(=O)N([C@@H](C)CO)C[C@@H](C)[C@@H](CN(C)S(=O)(=O)c2ccc(Cl)cc2)O3)cc1	-0.7	15.8	35.0	0.9
c1ccc(C2C3=C(CCCC3)SC3=C2CCCC3)cc1	-0.6	-10.1	98.1*	-12.3
C[C@@H]1CN([C@@H](C)CO)C(=O)Cc2cc(NC(=O)CCCN(C)C)ccc2O[C@@H]1CN(C)Cc1ccc(Oc2ccccc2)cc1	.	-0.6	20.6	-49.1
C[C@@H]1CN([C@@H](C)CO)C(=O)c2cccc(NS(=O)(=O)c3ccc(F)cc3)c2O[C@H]1CN(C)C(=O)Nc1ccc(C(F)(F)F)cc1	0.2	1.9	2.0	6.9
C[C@H]1CN([C@@H](C)CO)C(=O)Cc2cc(NC(=O)Nc3ccccc3)ccc2O[C@H]1CN(C)CC1CCCCC1	0.2	-37.7	90.0*	.
C[C@H]1CN([C@@H](C)CO)C(=O)Cc2cc(NC(=O)Nc3cccc4ccccc34)ccc2O[C@H]1CN(C)Cc1ccc(Cl)c(Cl)c1	-1.3	3.2	88.1*	-36.9
CC(C)NC(=O)Nc1cccc2c1O[C@@H](CN(C)S(=O)(=O)c1ccc(Cl)cc1)[C@@H](C)CN([C@H](C)CO)C2=O	-0.3	-1.8	25.7	102.0*
Cc1cc(C)c(S(=O)(=O)N(C)CC(=O)N2CCC(C(N)=O)CC2)c(C)c1	1.2	4.1	27.9	.
CCN(CC(=O)Nc1ccc(OC)c(Cl)c1)S(=O)(=O)c1ccc2ccccc2c1	.	43.7	29.5	.
NC(=NCc1ccccc1)NC(=O)c1nc(Cl)c(N)nc1N	1.8	8.6	91.0*!	68.8*!
C[C@H]1CN([C@@H](C)CO)C(=O)Cc2cc(NC(=O)Nc3cccc4ccccc34)ccc2O[C@@H]1CN(C)CC1CCCCC1	-0.2	25.8	135.8*	-21.4
O=C(CSC1CC(=O)N(c2ccc(Cl)cc2)C1=O)Nc1ccc(Cl)cc1 (stereo not given)	.	-6.5	-7.1	.
CC(C)(CO)NCc1ccc(-c2ccccc2)o1	0.9	-13.7	-11.6	.
C[C@H](CO)N1C[C@H](C)[C@H](CN(C)Cc2ccc(C(=O)Nc3ccccc3N)cc2)Oc2ccc(N(C)C)cc2CC1=O	-1.8	36.7	141.1*	.
Cc1c(Br)c([N+](=O)[O-])nn1CC(=O)Nc1sc2c(c1C#N)CCCC2	-1.3	42.6	28.5	.
Cc1cnn(CCCNC(=O)c2cc(-c3cccnc3)nc3ccc(Cl)cc23)c1	-4.1	21.2	30.0	.
O=C1c2ccccc2-[n+]2ccc3c([nH]c4ccccc43)c21	-57.3	107.8*	98.8*	?
Cc1nc(SCC(=O)N2CCc3ccccc32)c2c3c(sc2n1)CCCC3	0.8	-29.3	-22.6	.
C[C@H](CO)N1C[C@H](C)[C@H](CN(C)S(=O)(=O)c2ccccc2)Oc2c(NC(=O)Nc3ccc(F)cc3)cccc2C1=O	.	8.7	27.3	70.5*
COc1ccccc1N(Cc1cc2ccc(C)cc2[nH]c1=O)S(=O)(=O)c1ccccc1	1.4	18.7	107.5*	.
S=c1nc(C23CC4CC(CC(C4)C2)C3)[nH][nH]1	2.6	-9.2	-0.5	34.3
CCN1/C(=C/C2=CC(=O)CC(C)(C)C2)Sc2ccccc21	-1.5	49.3	113.2*	81.6*
O=C(COc1ccc(Cl)cc1)CC(=O)c1ccc(Cl)cc1	-3.0	-5.2	109.9*	5.8

Source: PubChem BioAssay
